In the library only some 14% were active in any assay of this set; here they are far more common.
Giardia FBPA inh: qHTS Assay for Inhibitors of Fructose-1,6-bisphosphate Aldolase from Giardia Lamblia | A8B2U2 | purified Giardia FBPA | Potency, µM (highest dose often 59.6 µM), usual class: inhibitors | 290,000 tested, 0.71% active | AID 2451, 2010; further: nearly all actives have a fitted effect of over 55% in size
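40 nM FBPA preincubated 10 min at RT with compound (up to 57.5 uM final), then substrate plus GAPDH/TPI/NAD/arsenate coupling and diaphorase/resazurin added. Fluorescence read after 20 min at RT, 525/598 nm.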
NS1 inh: qHTS Assay for Inhibitors of Influenza NS1 Protein Function | Potency, µM (top dose mostly 46.1 µM) | AID 2326, 2010 | 270,000 tested, 0.4% active; calls by dose curve; further: actives are rising curves; nearly all actives have a fitted effect of over 50% in size
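In this qHTS, NS1 from influenza A is expressed in budding yeast, where it slows growth. Cells are switched from glucose to 2% galactose medium (pH 6.0, -URA), treated with compound, and growth recovery is read at OD600.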
LmPK inhibitor: qHTS Assay for Inhibitors of Leishmania Mexicana Pyruvate Kinase (LmPK) | Potency, µM (series often up to 57.5 µM), actives largely listed as inhibitors | purified LmPK, Kinase-Glo ATP luminescence, 1 h | Q27686 | 290,000 tested, 0.37% active | AID 1721, 2009
Target sequence (Q27686 whole entry, looked up): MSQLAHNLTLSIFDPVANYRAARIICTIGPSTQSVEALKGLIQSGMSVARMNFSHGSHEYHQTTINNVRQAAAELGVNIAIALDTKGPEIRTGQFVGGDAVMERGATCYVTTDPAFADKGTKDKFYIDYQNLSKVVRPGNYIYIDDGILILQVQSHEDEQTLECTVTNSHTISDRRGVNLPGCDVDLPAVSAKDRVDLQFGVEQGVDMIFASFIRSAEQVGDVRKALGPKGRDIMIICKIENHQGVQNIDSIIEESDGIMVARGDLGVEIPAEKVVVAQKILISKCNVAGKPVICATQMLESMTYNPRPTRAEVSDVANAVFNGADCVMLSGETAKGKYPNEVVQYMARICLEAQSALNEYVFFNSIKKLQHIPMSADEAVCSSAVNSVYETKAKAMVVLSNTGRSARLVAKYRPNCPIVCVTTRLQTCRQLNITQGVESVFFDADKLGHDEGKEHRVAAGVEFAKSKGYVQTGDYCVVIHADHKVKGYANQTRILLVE
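qHTS format; LmPK 0.1 nM; substrates PEP 0.5 mM and ADP 0.1 mM. One-hour room-temperature incubation, then coupled luciferase luminescence; 0.5 nM enzyme wells mark activation.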
Shiga toxin inh: A qHTS for Small Molecule Inhibitors of Shiga Toxin; Vero cells, Shiga toxin protein synthesis inhibition reporter; inhibition, % at 38.7 µM; 290,000 tested, 9.2% active; AID 2315, 2010; in the data active means inhibition mostly above about 28%, no sharp cut-off; inactive means mostly below about 43%
CHX counter: Cycloheximide Counterscreen for Small Molecule Inhibitors of Shiga Toxin; cell reporter, cycloheximide protein synthesis inhibition counterscreen; max response, %; 300,000 tested, 12% active; in the data active means max response mostly above about 13%, no sharp cut-off; inactive means mostly below about 14%; further: read at 38.3 µM for the half of the compounds with a filed dose
Of the large screens only hits and unclear results are named; the others gave an inactive call. Unless noted, the call rests on the fitted dose curve; in most records, active means well fitted curve in the direction sought with a large enough effect; inconclusive means small, poorly fitted or top-dose-only effect, or another doubt; inactive means no such curve, though single readings can be large; an effect the other way counts as inactive or inconclusive.

O=C(/C=C/c1ccco1)NCCc1ccc(F)cc1	Shiga toxin inh 55.6, CHX counter 57.1
CC(C)C(OC(=O)Cn1nnc2ccccc21)C(=O)NC1CCCC1 (stereo not drawn)	none
COc1cc([N+](=O)[O-])cc(/C=N/NC(=O)CSc2nnc(-c3ccccc3)n2C)c1O	none
COc1ccccc1-c1nccc(NCc2cccc(C)c2)n1	none (no result: NS1 inh, LmPK inhibitor, Shiga toxin inh, CHX counter)
CCN(CC)c1ccc2cc(C(N)=O)c(=O)oc2c1	CHX counter 23
CCC(C(=O)Nc1nccs1)c1ccccc1 (stereo not drawn)	NS1 inh inconclusive
CCOC(=O)C1CCCN(Cc2nc(Cc3ccccc3Cl)no2)C1 (stereo not drawn)	none
O=C(NCc1ccccn1)C1(C(F)(F)F)C/C(=C\Cc2ccccc2)CCCO1 (stereo not drawn)	Giardia FBPA inh inconclusive (no result: NS1 inh, LmPK inhibitor)
Fc1ccccc1-c1nc(-c2ccncc2)no1	LmPK inhibitor inconclusive, Shiga toxin inh 41, CHX counter 24
COC(=O)CSc1nc2cc(C)ccc2cc1C#N	Shiga toxin inh 108, CHX counter 46
N#Cc1ccc2c(c1)C[C@]1(CCCCN3C(=O)c4ccccc4C3=O)Oc3c(c(=O)oc4ccc(F)cc34)C2O1	none
NNC(=S)NCCc1ccccc1	none
Cc1cc(C)cc(-n2ccn(CC(=O)NCCc3ccccc3)c(=O)c2=O)c1	none
Cc1ccc2nc(NC(=O)COC(=O)c3ccncc3)sc2c1	Shiga toxin inh 66, CHX counter 35 (no result: NS1 inh)
Cc1ccc(SCC(=O)NCc2ccc(F)cc2)cc1	none
COc1cccc(-c2cc3c(-n4cccc4)ncnc3o2)c1	Shiga toxin inh 43
Cc1oc(/N=C/c2ccccc2O)c(C#N)c1C	none
O=c1c(-c2cc(F)cc(F)c2)nc2cnc(N3CCNCC3)nc2n1Cc1ccc(F)cc1	none (no result: NS1 inh, LmPK inhibitor, Shiga toxin inh, CHX counter)
CCOC(=O)c1ccc(NC(=O)N2CCOCC2)cc1	Shiga toxin inh 98 (no result: NS1 inh)
CC(C)(C)NC(=O)NCCc1ccccc1	Shiga toxin inh 58.7, CHX counter 35.9
COC(=O)c1ccc(NC(=O)Nc2ccc(F)c(Cl)c2)cc1	Shiga toxin inh 49, CHX counter 28
CCCC(C(=O)NC1CCCC1)N(CC1CCCO1)C(=O)CNS(=O)(=O)c1ccc(F)cc1 (stereo not drawn)	none
COc1cc(/C=C/C(=O)Nc2cccnc2)cc(OC)c1OC	none
O=C(c1cn(-c2ccccc2)nc1-c1cccs1)N1CCN(c2ccccn2)CC1	Shiga toxin inh 43, CHX counter 16
Cc1c(C(=O)Nc2ccccc2)sc2nc[nH]c(=O)c12	CHX counter 15
O=C1SC(SCc2ccccc2)=N/C1=C\c1ccco1	Shiga toxin inh 48
Cc1ccccc1-c1nccc(NCc2cccs2)n1	none (no result: NS1 inh, LmPK inhibitor, Shiga toxin inh, CHX counter)
Cc1cc(C)cc(OCCNC(=O)c2ccc(Br)cc2)c1	none
COc1cccc(NC(=O)c2oc3ccccc3c2NC(=O)C2CC2)c1	none (no result: Giardia FBPA inh)
O=c1c2ccccc2nc2c3ccccc3cnn12	Shiga toxin inh 78.2, CHX counter 40.4 (no result: NS1 inh)
CC(C)OC(=O)C[C@H](NC(=O)OC(C)(C)C)c1ccccc1	none (no result: NS1 inh, LmPK inhibitor, Shiga toxin inh, CHX counter)
COc1ccc2nc(-c3ccccn3)[nH]c2c1	LmPK inhibitor inconclusive, Shiga toxin inh 59, CHX counter 36
NC(=S)SCCC(=O)O	none (no result: Giardia FBPA inh, LmPK inhibitor, Shiga toxin inh, CHX counter)
O=C(Nc1ccn(Cc2ccc(Cl)cc2)n1)c1ccc2c(c1)OCO2	Shiga toxin inh 50.1
COc1ccc2nc(NNC(=O)c3cc(=O)c4ccccc4o3)sc2c1	Shiga toxin inh 65.7, CHX counter 43.2
O=C(Nc1ccc(NC(=O)c2ccccc2Cl)cc1)c1cccnc1	none
Cc1ccc(S(=O)(=O)Nc2ccc(C(=O)N3CCOCC3)cc2)cc1	none (no result: Giardia FBPA inh)
O=C1CC(c2ccc(O)cc2)Oc2cc(O)cc(O)c21 (stereo not drawn)	CHX counter 14
Cc1ccc(OCCn2cccn2)c(C)c1	none (no result: NS1 inh)
COc1cccc(/C=N/NC(=O)c2ccc(=O)[nH]n2)c1O	Shiga toxin inh 60, CHX counter 30
FC(F)(F)c1ccccc1NC(=S)NN=C1CCCCCC1	Giardia FBPA inh inconclusive, CHX counter 32.9
COCCCN1CN=C(Nc2nc3ccccc3o2)NC1	Shiga toxin inh 60.6, CHX counter 40.0 (no result: NS1 inh)
Cc1ccc(NC(=O)C2(C)Cc3ccccc3C(=O)O2)cc1 (stereo not drawn)	none
CC1(C)Oc2ccc3ccc(=O)oc3c2C(/C=N/O)=C1Cl	none (no result: Shiga toxin inh)
CC(=O)N1CCC2(CCN(Cc3ccccc3)CC2)CC1	none (no result: NS1 inh, LmPK inhibitor, Shiga toxin inh, CHX counter)
CCC(Sc1nc2ccsc2c(=O)n1-c1ccc(Cl)c(C)c1)C(=O)NCc1ccco1 (stereo not drawn)	Shiga toxin inh 44.4, CHX counter 24.6
COc1ccc2nc(SCC(=O)Nc3c(C)cccc3C)[nH]c2c1	none
Cc1cc(C)n2nc(C(=O)N/N=C/c3ccc(Cl)cc3)nc2n1	none (no result: NS1 inh)
Cc1[nH]c2ccc(C(=O)NCCCN3CCN(C)CC3)cc2c1C	none
COCC(=O)Nc1nc(-c2ccc(C)cc2)c(C)s1	Shiga toxin inh 35, CHX counter 13
Cc1cc(N2CCOCC2)n2ncc(-c3ccccc3Cl)c2n1	Shiga toxin inh 87.8, CHX counter 40.7
COc1ccc(C(C(=O)NC2CCCC2)N(Cc2cccnc2)C(=O)c2snc(C(N)=O)c2N)cc1 (stereo not drawn)	none
COc1ccc(CC(=O)N/N=C/c2ccc(-c3cccc(C(=O)O)c3)o2)cc1OC	Shiga toxin inh 195, CHX counter 71
NCCOC[C@H](N)C(=O)O	none (no result: Giardia FBPA inh, LmPK inhibitor, Shiga toxin inh, CHX counter)
CCCOc1ccccc1NC(=O)/C=C/C(N)=O	CHX counter 12.6
COc1ccc(-c2nc(CN3CCC(C(=O)N4CCOCC4)CC3)c(C)o2)cc1C	none (no result: Giardia FBPA inh)
Cc1ccc(O)c(NC(=S)NC(=O)C(C)C)c1	Shiga toxin inh 52.4, CHX counter 16.2
O=C(N/N=C/c1cc(Cl)c(O)c(Cl)c1)c1cc2c(ccc3ccccc32)o1	CHX counter 36.9
Cc1ccc(C)c(-c2ccc(C(=O)O)o2)c1	none (no result: NS1 inh, LmPK inhibitor)
O=C1NC(=O)[C@]2(Cc3ccccc3N3CCN(c4ccccc4)CC32)C(=O)N1c1ccccc1 (stereo partly drawn)	Shiga toxin inh 75.9, CHX counter 25.0
COC(=O)c1ccccc1NC(=O)Cc1nc(-c2ccccc2)sc1-c1ccc(C)cc1	Shiga toxin inh 35.1, CHX counter 32.7
Cc1cc(NC(=O)Nc2ccc(Cl)c(Cl)c2)n(-c2ccccc2)n1	none
O=C(CSc1ccsc1[N+](=O)[O-])NCc1ccccc1	Shiga toxin inh 112, CHX counter 44 (no result: NS1 inh)
